# Screening results as filed in PubChem BioAssay.
# The list is not random: actives were taken first. Their share in the collection is about 1.7%.
# RecA intein inh = Mtb RecA intein splicing inhibitors, primary screen, biochemical, fluorescence, HTS. Protein RecA (Mycobacterium tuberculosis (strain ATCC 25618 / H37Rv)), P9WHJ3. cell-free RecA intein splicing. inhibition, % (no concentration beside the values). 290,000 compounds, 0.75% hits; in the data active = inhibition above about 30%;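 note: 0% = vehicle wells and 100% = reference inhibitor control wells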
# Target sequence (P9WHJ3 whole entry, looked up): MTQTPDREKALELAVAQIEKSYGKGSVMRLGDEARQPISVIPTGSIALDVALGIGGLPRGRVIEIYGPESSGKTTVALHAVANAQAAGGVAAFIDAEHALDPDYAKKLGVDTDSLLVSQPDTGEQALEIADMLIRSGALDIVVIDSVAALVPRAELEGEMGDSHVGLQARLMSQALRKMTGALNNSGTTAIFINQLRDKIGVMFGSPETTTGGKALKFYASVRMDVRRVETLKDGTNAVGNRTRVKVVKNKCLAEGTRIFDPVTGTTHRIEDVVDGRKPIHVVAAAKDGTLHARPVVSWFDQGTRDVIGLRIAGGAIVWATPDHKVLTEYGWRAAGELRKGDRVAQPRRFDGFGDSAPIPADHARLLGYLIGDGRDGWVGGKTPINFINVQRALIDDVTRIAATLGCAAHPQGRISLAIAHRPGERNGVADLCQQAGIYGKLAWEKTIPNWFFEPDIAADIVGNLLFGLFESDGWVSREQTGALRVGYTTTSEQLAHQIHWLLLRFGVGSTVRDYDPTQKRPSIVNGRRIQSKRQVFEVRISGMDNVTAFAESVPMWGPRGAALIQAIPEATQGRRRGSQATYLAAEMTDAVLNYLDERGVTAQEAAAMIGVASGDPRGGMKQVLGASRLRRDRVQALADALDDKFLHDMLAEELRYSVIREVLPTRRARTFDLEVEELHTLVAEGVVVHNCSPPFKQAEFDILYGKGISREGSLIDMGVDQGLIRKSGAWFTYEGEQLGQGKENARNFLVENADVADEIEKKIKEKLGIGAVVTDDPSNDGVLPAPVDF
# CCHFV vOTU inh = CCHFV vOTU protease inhibitors, primary screen, biochemical, Pep-AMC substrate, fluorescence. Crimean-Congo hemorrhagic fever virus L polyprotein viral ovarian tumor (vOTU) protease …. 370,000 compounds, 0.55% hits. AID 651958, 2012. inhibition, % at 11.5 µM; in the data active = inhibition above about 30%; note: 0% = vehicle wells with enzyme and 100% = no enzyme wells
# SARS 3CLpro inh-1 = SARS-CoV 3CLpro protease inhibitors, primary screen, biochemical, quenched FRET; 290,000 compounds, 0.14% hits; AID 1706, 2009; recombinant SARS-CoV 3CLpro, quenched FRET peptide cleavage; inhibition, % at 6 µM; in the data active = inhibition above about 12%
# VHR inh abs = VHR1 phosphatase inhibitors, primary screen, biochemical, absorbance, uHTS. Dual specificity protein phosphatase 3 (Homo sapiens), P51452. recombinant VHR phosphatase, pNPP absorbance. inhibition, % at 13.3 µM. 290,000 compounds, 0.52% hits. AID 1654, 2009; in the data active = inhibition above about 50%
# PriA SSB inh = inhibitors of Klebsiella pneumoniae PriA binding to SSB C-terminal tail, primary screen, biochemical, AlphaScreen | inhibition, % at 33 µM | AlphaScreen SSBct-PriA binding, biotinylated peptide | PriA–SSB C-terminal tail interaction (Klebsiella pneumoniae) | 430,000 compounds, 0.6% hits; in the data active = inhibition mostly above about 37%, no sharp cut-off; inactive = mostly below about 20%;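 note: plate controls were negative control peptide for no effect and reference peptide for full effect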
# SARS 3CLpro inh-2 = confirmation of SARS coronavirus 3C-like protease inhibitors, retest, confirmation, biochemical | shares compounds with SARS 3CLpro inh-1 | 380 compounds, 36% hits | QFRET protease activity assay, 3CLpro | inhibition, % at 6 µM; in the data active = inhibition above about 13%
# GFP chromo cs = counter-screen: blocks GFP chromophore formation, dose response, counter-screen, biochemical, fluorescence, homogeneous; shares compounds with RecA intein inh; cell-free GFP chromophore formation; EC50, µM; 2,100 compounds, 83% hits; call rule not given here
# An asterisk follows results filed as active; / = no result given.
SMILES,RecA intein inh,CCHFV vOTU inh,SARS 3CLpro inh-1,VHR inh abs,PriA SSB inh,SARS 3CLpro inh-2,others
Cc1noc(NS(=O)(=O)c2ccc(NC(=O)Nc3ccc(Cl)c(Cl)c3)cc2)c1C,20.0,13.7,15.8*,2.6,-8.5,10.4,
Cc1ccc(C(=O)n2cnc3ccccc32)cc1C,35.6*,-11.5,19.4*,-15.2,-15.3,26.4*,
CCN(CC)CCN(C(=O)c1cc(OC)cc(OC)c1)c1nc2c(C)cccc2s1,/,/,/,/,1.0,/,
O=C(COc1ccc(Cl)cc1)N1CCN(c2ccc3nnc(-c4ccco4)n3n2)CC1,/,/,/,/,-17.0,/,
O=C(c1ccc2c(c1)OCO2)N1CCCC(c2nnc(-c3cccs3)o2)C1 (stereo not drawn),/,/,/,/,-6.0,/,
COc1ccc(N(Cc2cc(=O)[nH]c3ccccc23)C(=O)CCl)cc1,/,-18.4,16.2*,1.7,-7.2,24.6*,GFP chromo cs=15.3*
Cc1ccccc1-c1nc(C#N)c(N2CCCC2)o1,/,/,/,/,60.9,/,
O=C(c1ccsc1)N1CCCSCC1CN1CCOCC1 (stereo not drawn),/,/,/,/,-10.0,/,
Cc1ccc(C(=O)c2c3ccccc3[n+]([O-])n2CCC(N)=O)cc1,3.3,-0.1,33.2*,29.1,-5.9,35.8*,
N#Cc1ccc(CSc2nnc(NC(=O)c3ccc4ncsc4c3)s2)cc1,23.1,4.2,13.3*,3.9,-16.1,43.3*,
COc1cc2c(cc1OC)-c1cc3ccc(OC)c(OC)c3c[n+]1CC2,/,20.9,/,/,3.5,/,
COc1ccc(CNC(=O)Nc2cccc(Cl)c2)cc1,-2.2,/,0.7,26.4,-13.1,/,
Cc1ccc(C(=O)NCC(=O)N/N=C\c2cccs2)cc1[N+](=O)[O-],/,/,/,/,-11.0,/,
O=C(Nn1cnc2ccccc2c1=O)c1ccc(Br)cc1,0.0,-13.7,13.9*,1.6,-1.5,8.1,
CC1(c2ccc3ccccc3c2)NC(=O)N(CC(=O)NCc2cccs2)C1=O (stereo not drawn),1.3,5.8,4.9,-6.9,-15.7,/,
O=C(Cn1cnc2c(cnn2C2CCS(=O)(=O)C2)c1=O)N1CCN(c2ccccc2)CC1 (stereo not drawn),/,/,/,/,-10.0,/,
Cc1ccc(-c2nn(-c3ccccc3)cc2NC(=O)CCl)cc1,29.3,9.1,14.0*,3.5,4.3,12.6*,
O=C1C(=O)N(CCCc2ccccc2)c2ccccc21,7.8,/,19.2*,1.0,-1.1,22.4*,
Cc1ccc(C(=O)c2c3ccc([N+](=O)[O-])cc3[n+]([O-])n2CCC(N)=O)cc1,-2.5,11.6,12.4*,9.5,15.8,12.0,
O=C(CCl)Nc1ccccc1C(=O)c1ccccc1,15.1,-3.7,12.6*,13.1,-12.2,9.3,
O=S(=O)(Cc1cc(F)ccc1F)N1CCC(c2cccs2)CC1,/,/,/,/,-24.0,/,
Oc1ccccc1-c1nc(NC2CCCC2)c2ccccc2n1,-2.2,-3.5,2.5,/,2.4,/,
Cc1ccc(NC(=O)CN(C)C(=O)c2cccnc2Nc2cccc(C(F)(F)F)c2)cc1,7.0,11.8,12.6*,17.9,-20.8,12.0,
COc1ccccc1N1CCN(Cc2ccc(OC)c(OC)c2OC)CC1,-2.8,6.2,2.1,14.0,-11.2,/,
CC(C)(C)C(=O)NC(=S)Nc1sc2c(c1C#N)CCCCC2,-1.2,-16.3,33.6*,10.2,-1.2,2.9,
SMILES,RecA intein inh,CCHFV vOTU inh,SARS 3CLpro inh-1,VHR inh abs,PriA SSB inh,SARS 3CLpro inh-2,others
N#CCC(=O)N/N=C/c1c(-c2ccccc2)n(-c2ccccc2)c2ccccc12,-0.4,16.6,21.7*,21.1,/,23.2*,
O=C(Nc1ccccc1)NN(C(=O)CCl)c1ccccc1,67.8*,13.9,32.2*,-15.9,8.9,36.5*,GFP chromo cs=15.2*
Cc1ccc(C(=O)CSc2nnc(CNc3ccc(C)cc3C)n2Cc2ccco2)cc1,12.3,1.2,12.7*,6.7,30.3,5.2,
O=C1C(=O)N(Cc2ccccc2)C(c2cccc(O)c2)C1=C(O)c1ccc2c(c1)OCCO2 (stereo not drawn),/,/,/,/,-3.6,/,
O=C(c1c(Cl)nc2sccn12)N1CCN(c2cccc(Cl)c2)CC1,2.7,21.1,44.3*,17.2,0.8,3.4,
CCOC(=O)CCC(=O)NC[C@H]1CN(c2ccc(C)cc2)C(=O)O1,/,/,/,/,-8.0,/,
CC(=O)c1c(OC(=O)c2ccco2)c2ccccc2n1C,10.8,-4.2,12.8*,6.0,-2.0,15.6*,
Cn1nc(CN(Cc2ccco2)C(=O)c2cccs2)c2c1CCC2,/,/,/,/,-5.0,/,
O=c1[nH]c(=O)n(-c2ccccc2F)c(O)c1/C=C1\C=Nc2ccccc21,0.1,-4.2,29.2*,-3.3,/,38.5*,
COc1cc(CN2CCCC(C(=O)Nc3ccccc3Oc3cccnc3)C2)ccc1F (stereo not drawn),-0.9,11.1,-9.5,12.8,-5.1,/,
CCCCCc1c2c(cc(O)c1C(=O)O)OC(=O)c1c(cc(OC)cc1C(=O)CCCC)O2,30.8*,/,15.2*,25.6,1.5,8.5,GFP chromo cs=12.1*
COCCNC(=O)C(c1cccc(OC)c1)N(Cc1cccs1)C(=O)Cn1nnc2ccccc21 (stereo not drawn),0.8,8.7,31.6*,22.5,-13.7,34.6*,
CCOc1ccccc1NC(=O)c1ccc2c(c1)C(=O)N(C(C)(C)C)C2=O,-0.4,-7.3,-0.1,21.9,-6.8,/,
COc1ccc(COc2ccc(C3C(S(=O)(=O)c4ccccc4)CON3C)cc2OC)cc1 (stereo not drawn),-0.2,12.1,13.8*,39.3,-2.0,4.0,
CCOC(=O)C1CCN(c2nc(C)cc(=O)n2CC(=O)Nc2cccc(C(C)=O)c2)CC1,/,/,/,/,-10.0,/,
COc1ccc(C2C(O)C(c3c[nH]c4ccccc34)=NN2C(=O)CCl)cc1 (stereo not drawn),87.4*,-19.1,61.4*,-1.0,2.6,77.9*,GFP chromo cs=2.27*
Cc1ccc(C2CC(c3cccs3)=NN2C(=O)CCl)cc1 (stereo not drawn),82.1*,10.2,54.7*,-9.1,-0.1,70.1*,GFP chromo cs=3.81*
O=C1C(=O)N(C/C=C/c2ccccc2)c2ccccc21,0.3,-1.6,34.3*,2.1,-9.1,36.0*,
Cc1cc(C)nc(N=C2NC(=O)CS2)n1,/,/,/,/,-5.9,/,
CCCOc1ccc(C(=O)Nc2ccc(C)cc2[N+](=O)[O-])cc1,/,6.5,1.7,-0.2,-3.1,/,
COc1cccc(/C=N/NC(=S)Nc2cccnc2)c1,/,-2.6,16.3*,16.9,/,18.0*,
COc1ccc(N(Cc2cc3ccccc3[nH]c2=O)S(=O)(=O)c2ccc(OC)cc2)cc1,-2.1,4.9,15.8*,-6.0,-6.0,5.6,
O=C(CCl)N(CCc1ccccc1)CCc1ccccc1,73.8*,7.8,16.4*,11.5,2.4,23.9*,GFP chromo cs=20.1*
